Experimental data as given in PubChem BioAssay AID1159580 (chemical genetic matrix, 2015).
Hit rate of the full screen: of about 5,500 compounds, about 2,000 (36%) were called active. Roughly 18% stayed inconclusive and do not appear here. Rule as the data show it: active = normalized growth mostly below about 0.91 (no sharp cut-off); inconclusive = no clear call, values can overlap the other calls; inactive = mostly above about 0.92. This is one part of the list.

Assay: chemical genetic growth profiling, strain panel (AID 1159580);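 also: tested at 20 µM; growth read once vehicle control cultures reached saturation at 30 °C; 1 = growth at the plate median or of vehicle wells; lower values mean less growth of the strain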
Settings: S. cerevisiae deletion strains, growth OD
[1] = locus YAR019C, strain CDC15, active compounds read low
[2] = locus YBL105C, strain PKC1, active compounds read low
[3] = locus YBR135W, strain CKS1, active compounds read low
[4] = locus YBR136W, strain MEC1, active compounds read low
[5] = locus YBR160W, strain CDC28, active compounds read low
[6] = locus YDL017W, strain CDC7, active compounds read low
[7] = locus YDL028C, strain MPS1, active compounds read low
[8] = locus YDL101C, strain DUN1, active compounds read low
[9] = locus YDL108W, strain KIN28, active compounds read low
[10] = locus YDL132W, strain cdc53, active compounds read low
[11] = locus YDL214C, strain PRR2, active compounds read low
[12] = locus YDR052C, strain DBF4, active compounds read low
[13] = locus YDR054C, strain cdc34, active compounds read low
[14] = locus YDR226W, strain ADK1, active compounds read low
[15] = locus YDR477W, strain SNF1, active compounds read low
[16] = locus YER123W, strain YCK3, active compounds read low
[17] = locus YER133W, strain GLC7, active compounds read low
[18] = locus YFL009W, strain cdc4, active compounds read low
[19] = locus YFL029C, strain CAK1, active compounds read low
[20] = locus YFR003C, strain YPI1, active compounds read low
[21] = locus YFR019W, strain FAB1, active compounds read low
[22] = locus YFR028C, strain CDC14, active compounds read low
[23] = locus YGR040W, strain KSS1, active compounds read low
[24] = locus YGR052W, strain FMP48, active compounds read low
[25] = locus YGR092W, strain DBF2, active compounds read low
[26] = locus YHR030C, strain SLT2, active compounds read low
[27] = locus YHR079C, strain IRE1, active compounds read low
[28] = locus YHR082C, strain KSP1, active compounds read low
[29] = locus YHR205W, strain SCH9, active compounds read low
[30] = locus YIL147C, strain SLN1, active compounds read low
[31] = locus YJL095W, strain BCK1, active compounds read low
[32] = locus YJL128C, strain PBS2, active compounds read low
[33] = locus YJL157C, strain FAR1, active compounds read low
[34] = locus YJR016C, strain ILV3, active compounds read low
[35] = locus YJR066W, strain TOR1 (second series), active compounds read low
[36] = locus YJR066W, strain TOR1, active compounds read low
[37] = locus YKL048C, strain ELM1, active compounds read low
[38] = locus YKL067W, strain YNK1, active compounds read low
[39] = locus YKL101W, strain HSL1, active compounds read low
[40] = locus YKL193C, strain SDS22, active compounds read low
[41] = locus YKL203C, strain TOR2, active compounds read low
[42] = locus YLR113W, strain HOG1, active compounds read low
[43] = locus YLR133W, strain CKI1, active compounds read low
[44] = locus YLR403W, strain SFP1, active compounds read low
[45] = locus YML070W, strain DAK1, active compounds read low
[46] = locus YMR001C, strain CDC5, active compounds read low
[47] = locus YMR205C, strain PFK2 (second series), active compounds read low
[48] = locus YMR277W, strain FCP1, active compounds read low
[49] = locus YNL006W, strain LST8, active compounds read low
[50] = locus YNL020C, strain ARK1, active compounds read low
[51] = locus YNL161W, strain CBK1, active compounds read low
[52] = locus YNL183C, strain NPR1, active compounds read low
[53] = locus YNL207W, strain RIO2, active compounds read low
[54] = locus YNL222W, strain SSU72, active compounds read low
[55] = locus YNL307C, strain MCK1 (second series), active compounds read low
[56] = locus YOL078W, strain AVO1, active compounds read low
[57] = locus YOL136C, strain PFK27, active compounds read low
[58] = locus YOR061W, strain CKA2, active compounds read low
[59] = locus YOR119C, strain RIO1, active compounds read low
[60] = locus YOR231W, strain MKK1, active compounds read low
[61] = locus YOR329C, strain SCD5, active compounds read low
[62] = locus YPL031C, strain PHO85, active compounds read low
[63] = locus YPL153C, strain RAD53, active compounds read low
[64] = locus YPL204W, strain HRR25, active compounds read low
[65] = locus YPL209C, strain IPL1, active compounds read low
[66] = locus YPL256C, strain CLN2, active compounds read low
[67] = locus YPR025C, strain CCL1, active compounds read low
[68] = locus YPR106W, strain ISR1, active compounds read low
[69] = locus YPR111W, strain DBF20, active compounds read low
[70] = strain NNK1, active compounds read low
[71] = strain TSCII, active compounds read low

Measured: normalized growth

CC(=O)c1ccc(Sc2ccccc2)c([N+](=O)[O-])c1
active: [1] 0.877 | [2] 0.878 | [3] 0.864 | [4] 0.874 | [5] 0.876 | [6] 0.879 | [7] 0.885 | [8] 0.873 | [9] 0.876 | [10] 0.87 | [12] 0.898 | [13] 0.845 | [14] 0.857 | [18] 0.868 | [19] 0.87 | [20] 0.874 | [22] 0.865 | [25] 0.387 | [26] 0.75 | [30] 0.875 | [32] 0.778 | [34] 0.882 | [37] 0.753 | [40] 0.869 | [42] 0.698 | [46] 0.858 | [48] 0.859 | [49] 0.855 | [51] 0.869 | [53] 0.861 | [54] 0.876 | [56] 0.861 | [61] 0.881 | [65] 0.872 | [66] 0.782 | [67] 0.884 | [68] 0.866 | [69] 0.838 | [70] 0.853 | [71] 0.86
inactive: [11] 0.792 | [15] 0.788 | [16] 0.799 | [17] 0.874 | [21] 0.88 | [23] 0.78 | [24] 0.784 | [27] 0.813 | [28] 0.859 | [29] 0.773 | [31] 0.756 | [33] 0.818 | [35] 0.823 | [36] 0.811 | [38] 0.788 | [39] 0.753 | [41] 0.814 | [43] 0.79 | [44] 0.756 | [45] 0.809 | [47] 0.772 | [50] 0.803 | [52] 0.798 | [55] 0.772 | [57] 0.772 | [58] 0.815 | [59] 0.835 | [60] 0.788 | [62] 0.785 | [63] 0.79 | [64] 0.773

O=[N+]([O-])c1ccc(Sc2ccccc2)c([N+](=O)[O-])c1
active: [1] 0.862 | [2] 0.894 | [3] 0.874 | [4] 0.884 | [5] 0.896 | [6] 0.89 | [7] 0.888 | [8] 0.876 | [9] 0.88 | [10] 0.867 | [11] 0.695 | [13] 0.83 | [14] 0.858 | [18] 0.847 | [19] 0.866 | [20] 0.886 | [25] 0.271 | [26] 0.492 | [29] 0.522 | [30] 0.885 | [32] 0.757 | [34] 0.877 | [37] 0.71 | [38] 0.691 | [39] 0.662 | [40] 0.876 | [42] 0.396 | [43] 0.717 | [46] 0.868 | [47] 0.678 | [48] 0.868 | [49] 0.87 | [51] 0.864 | [53] 0.859 | [54] 0.88 | [56] 0.867 | [57] 0.65 | [61] 0.884 | [65] 0.883 | [66] 0.428 | [67] 0.893 | [68] 0.849 | [69] 0.812 | [70] 0.796 | [71] 0.853
inactive: [12] 0.913 | [15] 0.75 | [16] 0.685 | [17] 0.803 | [21] 0.84 | [22] 0.899 | [23] 0.784 | [24] 0.706 | [27] 0.655 | [28] 0.719 | [31] 0.673 | [33] 0.748 | [35] 0.756 | [36] 0.748 | [41] 0.785 | [44] 0.758 | [45] 0.689 | [50] 0.733 | [52] 0.708 | [55] 0.704 | [58] 0.768 | [59] 0.806 | [60] 0.64 | [62] 0.73 | [63] 0.723 | [64] 0.727
